PI4K2A block = blocks human PI4K2A kinase activity; Q9BTU6; purified PI4K2A, ADP-Glo luminescence, 1 h; hits give low values; activity change, negative = inhibition, % at 76.9 µM; 0.13% of 420,000 active; AID 1346378; in the data active means activity change below about -50%; inconclusive means mostly about -30% to -49%;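 further: -100% = wells without enzyme as full effect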
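Compounds are screened against recombinant PI4K2A using PI as substrate and ATP, the latter dispensed at 300 microM. Reactions run one hour at ambient temperature before ADP-Glo detection; full inhibition defined by wells lacking enzyme.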
LDHA inh = inhibitors of human lactate dehydrogenase A; purified LDHA, NADH/diaphorase-resazurin fluorescence; hits give low values; activity change, % (values are at about 110 or 230 µM); 0.15% of 480,000 active; AID 1347041; in the data active means activity change below about -30%; inconclusive means mostly about -25% to -30%;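 further: plate controls were DMSO wells for no effect and wells without enzyme for full effect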
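Remaining NADH was detected by diaphorase (0.133 mg/mL) converting 37 µM resazurin to fluorescent resorufin, read at 0 and 20 minutes. The preceding 5-minute room-temperature reaction used 2 nM LDHA, 0.2 mM sodium pyruvate and 0.06 mM NADH at pH 7.4.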
PI5P4K alpha inh = inhibitors of human PI5P4K alpha; P48426; PI5P4Kalpha enzyme, ADP-Glo luminescence, 60 min; hits give low values; max response, %; 1.2% of 330,000 active; AID 652105; active means max response of -50% or lower; inconclusive means between -30% and -50%; inactive means -30% or higher; further: value at the top dose of about 77 µM; on the % scale 0 is the no-effect control and ±100 the full control effect
Target sequence (P48426 whole entry, looked up): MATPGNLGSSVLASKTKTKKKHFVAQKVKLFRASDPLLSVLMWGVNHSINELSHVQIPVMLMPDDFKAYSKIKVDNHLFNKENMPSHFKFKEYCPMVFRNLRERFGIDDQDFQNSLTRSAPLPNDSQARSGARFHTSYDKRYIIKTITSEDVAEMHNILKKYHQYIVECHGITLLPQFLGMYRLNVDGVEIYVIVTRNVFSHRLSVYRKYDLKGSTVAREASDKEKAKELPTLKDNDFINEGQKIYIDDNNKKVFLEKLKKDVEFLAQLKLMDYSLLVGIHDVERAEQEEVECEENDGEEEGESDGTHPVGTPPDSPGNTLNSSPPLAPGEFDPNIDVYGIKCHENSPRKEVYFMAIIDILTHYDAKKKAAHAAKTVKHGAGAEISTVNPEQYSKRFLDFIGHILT
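Quantitative HTS of the MLSMR library against PI5P4Kalpha with substrate. ATP added last at 5 microM final; room temperature, 60 minutes. Remaining ATP depleted, ADP converted and read as luminescence.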
DRD3 agonist = D3 dopamine receptor (human) agonism | P35462 | D3R DiscoveRx beta-arrestin cells, luminescence, 90 min | max activation, % | 0.58% of 410,000 active | AID 652048; in the data active means max activation above about 30%; further: 0% is about no effect
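Agonist-mode cell screen: cells plated at 1500/well and incubated overnight at 37 °C, then exposed to library compounds for 90 min at 37 °C. Detection reagent was added for 30–60 min at room temperature, and luminescence was read.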
DRD3 antagonist = blocks the human D3 dopamine receptor | P35462 | D3R cells, DiscoveRx beta-arrestin luminescence, antagonist mode; hits give low values | max response, negative = inhibition, % | 2.5% of 360,000 active; in the data active means max response below about -50%; inconclusive means no clear call, values can overlap the other calls; further: on the % scale 0 is the no-effect control and ±100 the full control effect
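Cells plated overnight at 1500 cells/well, then exposed to library compounds with dopamine controls for 90 minutes at 37 degrees C. DiscoveRx reagent added for 30–60 minutes at room temperature; luminescence read, quantitative HTS format.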
* marks the source's active call; other numbers are inactive results; ? = inconclusive; . = no result given. Compounds with a hit are over-represented: about 3.3% of the library has one in this group of screens.

SMILES	PI4K2A block	LDHA inh	PI5P4K alpha inh	DRD3 agonist	DRD3 antagonist
N#CCC(N)=C(C#N)C#N	3	-13	-76*	-10	3
O=[N+]([O-])c1ccc2c(c1)C(N1CCN(CCO)CC1)Cc1ccc(F)cc1S2 (stereo not given)	-12	-3	-4	-20	-106*
Cc1cccc(NC(=O)c2sc3nc(N)c(C#N)cc3c2N)c1	2	4	-51*	-4	-22
O=C(NC1CCN(Cc2ccccc2)CC1)c1ccccc1Cl	-3	-6	1	-6	?
NNc1nc2sc3c(c2c(=O)[nH]1)CCc1ccccc1-3	4	-13	?	-6	-55*
COC(=O)C1(NC(=O)CSc2ccccc2F)CCCCC1	.	11	.	.	.
O=C(Nc1c(-c2ccc3c(c2)OCO3)[nH][nH]c1=O)c1ccccc1	-60*	14	-21	-8	-92*
COc1ccc2[nH]c(O)c(N=NC(=O)Cc3cccs3)c2c1	-12	1	-69*	-1	1
Cc1cc(NS(=O)(=O)c2ccccc2)c([N+](=O)[O-])cc1C	1	-6	0	-4	-52*
Cc1c(C)c2ccc(OCC(=O)N3CC[C@@]4(O)CCCC[C@H]4C3)cc2oc1=O	-4	-2	1	33*	11
COc1ccccc1N1CCN(Cc2cc3c(cc2O)OCO3)CC1	-7	33	2	-26	-81*
C=CCNC(=O)NC(=O)COC(=O)c1cc(-c2cccs2)nc2ccccc12	.	9	.	.	.
CCCOc1ccc(Br)cc1C1C(C(=O)OCC)=C(C)Nc2nnnn21 (stereo not given)	.	21	.	.	.
O=S(=O)(c1cccs1)N1CCN(CC(O)COC2CCCc3ccccc32)CC1 (stereo not given)	-3	-7	1	4	?
CC(C)(C)CNC(=O)c1cccc2c1C(=O)c1ccc(N3CCCC3)cc1S2(=O)=O	-2	-12	3	23	70
C(=N\N1CCN(Cc2ccccc2)CC1)/c1cccs1	3	-4	3	1	-73*
COc1ccc(N2CCN(C(c3ccccc3)c3nnnn3C(C)C)CC2)cc1 (stereo not given)	.	1	.	.	.
CCOC(=O)C1=CN(Cc2cccc(F)c2)S(=O)(=O)N(CC)C1c1ccc(C(F)(F)F)cc1 (stereo not given)	2	2	6	-9	-55*
Cc1cccnc1Nc1nc(-c2ccccc2)cs1	-10	1	10	-1	29
Cc1ccccc1CN1CC2=C(CCN(Cc3ccccc3)C2=O)N2CCN=C12	-3	1	-3	-12	-81*
CC(=O)Nc1cccc(NC(=O)c2cc3cc(Cl)ccc3nc2C)c1	.	9	.	.	.
Cc1ccc2c(c1)c1ccc3c(c1n2C)C(=O)C=CC3=O	-22	7	-74*	8	-14
CCC(C)N1CCN(C(=O)c2cccs2)CC1 (stereo not given)	-1	-16	-6	-17	-65*
CCN1CCN(C(=S)c2ccc(SC)cc2)CC1	-7	-11	-9	-11	-85*
COc1ccc2[nH]c(C)c(C(=O)CN3CCN(C/C=C/c4ccccc4)CC3)c2c1	2	4	-1	2	-57*
SMILES	PI4K2A block	LDHA inh	PI5P4K alpha inh	DRD3 agonist	DRD3 antagonist
Cn1c(=O)[nH]c(=O)c2c1nc(SCCN1CCOCC1)n2CCCc1ccccc1	-7	-1	-2	1	-5
O=C(O)Cn1c(SCc2cccc3ccccc23)nc2ccccc21	-4	4	1	1	?
O=C(NC1CCCCC1)c1cc(Sc2ccccc2Cl)nc2ccccc12	.	14	.	.	.
COc1cc(/C=C/[N+](=O)[O-])ccc1OC(=O)c1cc2ccccc2oc1=O	0	2	-61*	3	3
N#Cc1c(-c2cccc(Cl)c2)[nH]c(=S)[nH]c1=O	-2	-4	-77*	5	-9
Cc1cccn2c(Nc3ccccc3)c(-c3ccccn3)nc12	1	-1	-9	0	-23
CCn1nc(C)c2c(-c3ccccc3)cc(OC(C)C(=O)Nc3cccc(F)c3)nc21 (stereo not given)	.	-1	.	.	.
Cc1ccc(-n2c(SCC(=O)Nc3cccc(S(N)(=O)=O)c3)nc3ccccc32)cc1	-4	-2	-26	44*	52

Screens from PubChem BioAssay.
